PNC inhibitor: inhibitors of perinucleolar compartment assembly | activity change (PNC), negative = inhibition, % at 10 µM | PC3M PTB-GFP, PNC prevalence imaging, 16 h; active compounds read low | actives 3.1% (n = 140,000) | AID 2417;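 active = readout at or below -70, meaning at least 70% loss of cells showing the perinucleolar compartment, a nuclear body marking cancer cells; inconclusive = readout between -30 and a set limit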;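 also: plate controls were DMSO wells for no effect and camptothecin positive control wells for full effect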
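Compounds are pinned in duplicate onto adhered PC3M cells stably expressing GFP-tagged PTB and incubated 16 h at 37 C. Cells are then fixed, nuclei stained with Hoechst, and PNC-positive cells counted.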
HTT ATP protect: protects HTT-Q103 PC12 cells, measured by ATP | PC12 HTT-Q103 induced, cytoprotection, ATP luminescence, 40 h | Potency, µM (doses to about 56.4 µM), without a hit: cytoprotection (ATP increase), hits mostly activators | actives 0.14% (n = 230,000) | AID 1471; also: potency is read from the fitted curve at half-maximal effect; % of control where 0% means no effect; nearly all actives have a fitted effect of over 45% in size
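PC12 cells with ecdysone-inducible HTT exon 1 Q103-GFP, induced with 100 nM tebufenozide and co-treated with library compounds in a dose series (1536-well, 1500 cells/well). Cytoprotection read as ATP content by ATPlite luminescence.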
HPGD block: HPGD (human) dehydrogenase inhibition; P15428; purified HPGD, NADH fluorescence kinetic, PGE2 substrate; Potency, µM, without a hit: at the top dose activity change, negative = inhibition, most hits filed as inhibitors; actives 4.3% (n = 150,000); AID 894; active = well fitted inhibition curve with a large enough effect, not every such curve was filed as active; inconclusive = small, poorly fitted or top-dose-only effect, or another doubt; inactive = no such curve, though single readings can be large or run the other way; also: potency is read from the fitted curve at half-maximal effect; % is scaled to controls: 0 for no effect and ±100 for the full control effect
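NADH formation kinetics: reaction with 30 uM PGE2 and 1 mM NAD+ (final), 20 nM enzyme, Tris-HCl pH 8 with Tween 20, after 15 min compound preincubation at room temperature. Fluorescence change, last versus first of five reads.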
HttQ103 aggreg: reduces HttQ103-GFP aggregates in PC12 cells; actives 1.1% (n = 220,000); Potency, µM (titrated, usually from 46.1 µM), without a hit: at the top dose activity change, negative = inhibition, hits mostly inhibitors; PC12 HttQ103-GFP aggregates, Acumen cytometry, 40 h; also: potency is read from the fitted curve at half-maximal effect; % is scaled to controls: 0 for no effect and ±100 for the full control effect; nearly all actives have a fitted effect of over 60% in size
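Aggregate formation scored by laser-scanning cytometer (488 excitation, 500–530 emission) in lysed PC12 cells expressing Q103-GFP after 100 nM tebufenozide induction; library tested in dose series, with ATPLite reagent added in the multiplex.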
ALDH1A1 block: inhibitors of human aldehyde dehydrogenase 1A1; Purified ALDH1A1, NADH fluorescence, propionaldehyde substrate; Potency, µM (series often up to 75.3 µM), for inactives: at the highest dose activity, negative = inhibition, hits mostly inhibitors; actives 7.3% (n = 220,000); AID 1030; active = well fitted inhibition curve with a large enough effect, not every such curve was filed as active; inconclusive = small, poorly fitted or top-dose-only effect, or another doubt; inactive = no such curve, though single readings can be large or run the other way;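 also: potency is read from the fitted curve at half-maximal effect; plate controls were no enzyme wells and a reference inhibitor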
GoLoco inh red: RGS12 GoLoco-Gai1 interaction inhibition; P63096; Gai1:RGS12 GoLoco peptide FP, rhodamine, 10 min; Potency, µM (highest dose often 61.6 µM), without a hit: at the top dose activity, negative = inhibition, usual class: inhibitors; actives 0.44% (n = 230,000); AID 880; active = well fitted inhibition curve with a large enough effect, not every such curve was filed as active; inactive = no such curve, though single readings can be large or run the other way; also: potency is read from the fitted curve at half-maximal effect; % is scaled to controls: 0 for no effect and ±100 for the full control effect; nearly all actives have a fitted effect of over 30% in size
Target sequence (P63096 whole entry, looked up): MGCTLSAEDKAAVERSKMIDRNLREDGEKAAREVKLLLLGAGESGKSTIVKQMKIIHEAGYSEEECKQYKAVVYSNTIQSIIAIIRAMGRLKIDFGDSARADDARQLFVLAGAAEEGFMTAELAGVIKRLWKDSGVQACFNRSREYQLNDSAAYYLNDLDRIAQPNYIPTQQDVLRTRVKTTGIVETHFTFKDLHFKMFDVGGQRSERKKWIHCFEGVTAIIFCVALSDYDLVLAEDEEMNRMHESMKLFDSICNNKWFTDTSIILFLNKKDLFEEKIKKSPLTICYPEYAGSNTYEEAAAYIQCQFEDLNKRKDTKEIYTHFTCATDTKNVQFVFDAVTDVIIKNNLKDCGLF
The depositor's hits bear a star; [ ] = dose if it differs, or a comment. Sampled rows, rich in hits. Any-hit rate of the full collection: about 11%. Unless noted, calls follow the shape of the dose curve; as a rule, active = well fitted curve in the direction sought with a large enough effect; inconclusive = small, poorly fitted or top-dose-only effect, or another doubt; inactive = no such curve, though single readings can be large; an effect the other way counts as inactive or inconclusive.

Screening CCN(CC)S(=O)(=O)c1ccc(C(=O)Nc2ccc3c(c2)OCCO3)cc1 returned PNC inhibitor 33, HTT ATP protect 0%, HPGD block -10%, HttQ103 aggreg -4%, ALDH1A1 block 13µM* and GoLoco inh red 3%.
For CSc1ncccc1C(=O)OCC(=O)c1cc2ccccc2o1 the results were PNC inhibitor 9, HTT ATP protect 2%[10 µM], HPGD block -12%, HttQ103 aggreg 5%, ALDH1A1 block -11% and GoLoco inh red 6%.
`N#Cc1c(NC(=O)Cn2nc(C(F)(F)F)c3c2CCCC3)sc2c1CCC2` gave PNC inhibitor 57, HTT ATP protect 2%, HPGD block 8.9µM*, HttQ103 aggreg -2%, ALDH1A1 block 7.9µM* and GoLoco inh red -22%.
O=C1NC(c2ccccc2)C(C(=O)c2cccs2)C(O)(C(F)(F)F)N1 (stereo not given) was read as PNC inhibitor 27, HTT ATP protect -1%, HPGD block -1%, HttQ103 aggreg -12%, ALDH1A1 block inconclusive and GoLoco inh red -11%.
Screening COc1cc(/C=N/NC(=O)c2cccnc2)ccc1OS(=O)(=O)c1ccc(F)cc1 returned PNC inhibitor -4, HTT ATP protect 4%[10 µM], HPGD block -12%, HttQ103 aggreg -20%, ALDH1A1 block 4% and GoLoco inh red -7%.
`Cc1ccc(-n2nnc3c(SCC(=O)NCC4CCCO4)ncnc32)cc1` (stereo not given) gave PNC inhibitor 4, HTT ATP protect 2%[10 µM], HPGD block 1.3µM*, HttQ103 aggreg inconclusive, ALDH1A1 block 1% and GoLoco inh red 6%.
Screening Cc1ccc(S(=O)(=O)Oc2ccccc2/C=N/N=C(N)N)cc1 returned HTT ATP protect -23%, HttQ103 aggreg 23%[9.22 µM], ALDH1A1 block -10% and GoLoco inh red 10%.
Cc1ccc(SCc2cn3cccnc3n2)cc1 was read as PNC inhibitor -29, HTT ATP protect -13%, HPGD block inconclusive, HttQ103 aggreg 15%, ALDH1A1 block inconclusive and GoLoco inh red 3%.
S=C(NCCc1c[nH]c2ccccc12)NC1CC1 was read as HTT ATP protect 3%[10 µM], HttQ103 aggreg 10%, ALDH1A1 block 3% and GoLoco inh red 5%.
For C/C=C/OC(=O)NC(c1cccc(C)c1)[C@@]1(C(=O)OCC)CCCC1=O (stereo not given in full) the results were HTT ATP protect -10%[10 µM] and ALDH1A1 block 18%[13.5 µM].
Screening Nc1nncn1C(=O)CCCOc1ccc(Cl)cc1Cl returned PNC inhibitor inconclusive, HTT ATP protect -20%, HPGD block inconclusive, HttQ103 aggreg 9%, ALDH1A1 block 5% and GoLoco inh red 5%.
For Cc1csc(N/N=C\c2cccnc2)n1 the results were HTT ATP protect 19%, HttQ103 aggreg -2%, ALDH1A1 block 11µM* and GoLoco inh red -1%.
`Cc1ccc(OCC(=O)NCCC2=CCCCC2)cc1` gave PNC inhibitor -30, HPGD block -20%, HttQ103 aggreg -23%, ALDH1A1 block inconclusive and GoLoco inh red 3%.
For CCN1CCC[C@@H]1CNC(=O)c1c(O)c(Cl)cc(Cl)c1OC the results were HTT ATP protect 9%[1.9 µM].
`N#Cc1c(Cl)nc(N/N=C/c2ccccc2)c(Cl)c1Cl` gave PNC inhibitor -5, HTT ATP protect -7%[10 µM], HPGD block inconclusive, HttQ103 aggreg 8%, ALDH1A1 block -4% and GoLoco inh red 126%.
For Cc1ccc(-c2cn(-c3ccccc3)c3[n+]2CCCS3)cc1 the results were PNC inhibitor -7, HTT ATP protect -84%[10 µM], HPGD block -8%, HttQ103 aggreg 1.8µM*, ALDH1A1 block -2% and GoLoco inh red -10%.
For COCCn1c(C)cc(C2=NNC(=NC3CC3)SC2)c1C the results were HTT ATP protect -217%, HttQ103 aggreg 14%, ALDH1A1 block -3% and GoLoco inh red -8%.

Compound activity as filed in PubChem BioAssay.
